Source: PubChem
CHO-K1 Ca antag = counter-screen for M1 antagonists: effect in parental CHO-K1 cells; ATP-induced calcium, Fluo-8 fluorescence; 360,000 tested, 0.6% active; AID 602250; inhibition, % at 3 µM;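 active = inhibition above a per-plate cutoff, the plate's mean sample inhibition plus 3 SD, cut at about 24% in these data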
CHO-K1 Ca ag = nonselective activator or artifact in parental CHO-K1 cells | Fluo-8 calcium fluorescence; scaled to maximal ATP response, vehicle zero | activation, % at 3 µM | 360,000 tested, 0.48% active; in the data active = activation above about 15%;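 also: untransfected CHO-K1 host cells lacking M1 receptor as counterscreen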
CHO-K1 Ca PAM = counter-screen for M1 PAMs: effect in parental CHO-K1 cells | ATP EC20, Fluo-8 calcium fluorescence; 0% at ATP EC20, 100% at ATP max | 360,000 tested, 0.02% active | activation, % at 3 µM | AID 602247;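 active = activation above the run cutoff, the mean activation of all test compounds plus 3 SD, cut at about 40% in these data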;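 also: peak over basal fluorescence ratio in a 140 s read after ATP addition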
M1 ag = human M1 muscarinic receptor agonism | activation, % at 3 µM | CHO-K1 hM1, Fluo-8 calcium fluorescence, agonist mode; 0% DMSO, 100% acetylcholine EC100 | 360,000 tested, 0.33% active | P11229;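 active = activation above the run's mean compound activation plus 3 SD, cut at about 16% in these data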;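 also: peak over basal fluorescence ratio within a 140 s kinetic read after compound addition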
Target sequence (P11229 whole entry, looked up): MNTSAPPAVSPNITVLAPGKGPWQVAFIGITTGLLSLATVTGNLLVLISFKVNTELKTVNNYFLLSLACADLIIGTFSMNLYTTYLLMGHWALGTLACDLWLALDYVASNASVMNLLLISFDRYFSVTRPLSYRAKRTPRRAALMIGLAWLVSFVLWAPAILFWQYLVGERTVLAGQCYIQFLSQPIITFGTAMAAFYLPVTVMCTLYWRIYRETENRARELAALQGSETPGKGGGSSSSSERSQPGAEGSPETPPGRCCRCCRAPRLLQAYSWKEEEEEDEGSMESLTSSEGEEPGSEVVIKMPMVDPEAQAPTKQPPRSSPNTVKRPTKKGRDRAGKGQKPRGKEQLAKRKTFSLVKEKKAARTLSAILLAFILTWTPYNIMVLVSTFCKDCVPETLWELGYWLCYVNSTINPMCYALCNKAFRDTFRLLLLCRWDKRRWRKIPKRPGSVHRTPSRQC
M1 PAM = potentiates human M1 receptor response to acetylcholine. CHO-K1 hM1, Fluo-8 calcium fluorescence, ACh EC20; 0% = ACh EC20, 100% = maximal ACh. 360,000 tested, 0.088% active. P11229. activation, % at 3 µM; in the data active = activation above about 19%, passing the limit was not always enough
CHRM1 antagonist = blocks human M1 muscarinic receptor; CHO-K1 hM1, Fluo-8 calcium fluorescence, ACh EC80 antagonist; 360,000 tested, 1.3% active; P11229; AID 588852; inhibition, % at 3 µM;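 active = percent inhibition above its own plate's cutoff, namely the mean of that plate's compound wells plus 3 SD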;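 also: peak over basal fluorescence ratio during 140 s after agonist addition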
Large screens that a line does not name were inactive. Only some compounds are listed: those with a hit (about 2.4% of all), similar ones and a draw of the others.

CCN(CC)c1ccc(/C=C/[N+](=O)[O-])cc1	CHO-K1 Ca antag 31, CHO-K1 Ca ag 60, M1 ag 70, CHRM1 antagonist 53
O=C(COC(=O)Cc1ccccc1)NC12CC3CC(CC(C3)C1)C2	none
CCCCCCCSc1cc(OC)c(CCNC)cc1OC	none
CC1=NNC(=O)C1Br (stereo unspecified)	none
S=C(NCCc1ccccc1)N1Cc2cc(Br)ccc2-n2nncc2C1	CHO-K1 Ca antag 27
COc1ccc(C(=O)C2CCCN(C3CSCCSC3)C2)cc1OC (stereo unspecified)	CHRM1 antagonist 97
COC(=O)C1=C(c2ccc(OC(F)(F)F)cc2)C[C@@H]2CC[C@H]1N2C(=O)NCc1cc(C)oc1C(F)(F)F	none
O=[N+]([O-])/C=C1/NCCN1Cc1ccc(Cl)nc1	CHO-K1 Ca antag 26
O=C1NC(=O)C2(CCN(c3ccccc3)CC2)C(=O)N1	none
Cc1[nH]c2ccc(OC(F)(F)F)cc2c1CCNCc1ccc(Cl)cc1	none
CCOP(=S)(OCC)Oc1cc(C)oc(=O)c1Cl	none
O=c1c2ccccc2nc(/C=C/c2ccc(O)cc2)n1-c1cccc(O)c1	none
COc1ccc(-n2c(O)c(/C=C/C=Nc3ccccc3)c(=O)[nH]c2=O)cc1	CHO-K1 Ca ag 23, M1 ag 22
S=C(NCCc1ccccc1)N1Cc2ccc(Br)cc2-n2nncc2C1	none
C=C1N2CCC(CC2)C1(O)c1ccc(C)c(C)c1 (stereo unspecified)	CHRM1 antagonist 72
COC(=O)C1=C(c2cccc(C#N)c2)C[C@@H]2CC[C@H]1N2C(=O)N1CCCCC1	none
Cc1ccc(CC(=O)N2CCN(Cc3ccccc3)CC2)cc1	none
CC(CC(C#N)(c1ccccc1)c1ccccc1)N(C)C (stereo unspecified)	CHRM1 antagonist 102
CCc1ccc2nc(N3CCC(C(=O)N4CCC5(CC4)OCCO5)CC3)sc2c1	CHRM1 antagonist 41
Oc1c(Br)cc(Br)cc1CN1CCN(Cc2ccccc2)CC1	none
COC(=O)C1=C(c2ccc(OCc3ccccc3)c(F)c2)C[C@@H]2CC[C@H]1N2C	CHRM1 antagonist 29
C[C@]12C[C@H](O)[C@@H](O)C[C@@H]1CC[C@@H]1[C@@H]2CC[C@]2(C)C(=O)CC[C@@H]12	none
CC(=O)c1cn(Cc2ccccc2C#N)c2ccccc12	CHO-K1 Ca antag 28, CHO-K1 Ca ag 17
O=c1[nH]c(=S)n(Cc2ccc(F)cc2)c(O)c1/C=N/N1CCCCC1	M1 ag 27
C/C(=N\NC(=S)Nc1ccccc1)c1c(O)n(C)c(=O)n(C)c1=O	CHO-K1 Ca ag 22
CCc1c(-c2ccccc2)nc2ccccc2c1C(=O)N1CCC2(CC1)OCCO2	none
O=c1[nH]c(=S)n(Cc2ccc(F)cc2)c(O)c1C=NCC1CCCO1 (stereo unspecified)	none
COC(=O)C1=C(c2ccc(F)cc2OCc2ccccc2)C[C@@H]2CC[C@H]1N2C	none
COC(=O)C1=C(c2ccc(C(C)=O)cc2)C[C@@H]2CC[C@H]1N2C(=O)NCc1ccc(C(F)(F)F)cc1	CHO-K1 Ca ag 24, M1 ag 24
O=C1C2CC(CN3CCCCC23)C2CCCCN12 (stereo unspecified)	none
Cc1ccc(S(=O)(=O)NP(=O)(Oc2ccccc2)Oc2ccccc2)cc1	none
COc1cccc(C2(O)CCN(Cc3ccncc3)CC2)c1	CHO-K1 Ca antag 24
Fc1ccc(CCNCc2ccc(Br)cc2)cc1	CHO-K1 Ca PAM 41
CC/C(=N\Nc1ccccc1)c1c(O)n(C)c(=O)n(C)c1=O	none
CC1OC(C[N+](C)(C)C)CC1O (stereo unspecified)	M1 ag 114, CHRM1 antagonist 88
COc1ccc(C(=O)C2CCCN(Cc3ccon3)C2)cc1OC (stereo unspecified)	none
O=c1[nH]c2ccccc2n1C1CCN(Cc2ccc(-c3nc4ccc(F)cc4nc3-c3ccccc3)cc2)CC1	none (no result: M1 ag, M1 PAM, CHRM1 antagonist)
Cc1cc(C=C(C#N)C#N)ccc1N1CCCC1	CHO-K1 Ca ag 16
O=[N+]([O-])/C(Cl)=C1\NCCN1Cc1ccc(Cl)nc1	none
Cc1ncc(CN2CCCC(C(=O)c3ccc(C(C)(C)C)cc3)C2)s1 (stereo unspecified)	CHRM1 antagonist 87
CCC1(Oc2ccccc2)C(=O)NC(=O)NC1=O	none
CCCC[N+]1(C)[C@@H]2CC(OC(=O)[C@H](CO)c3ccccc3)C[C@H]1[C@@H]1O[C@@H]12 (stereo partly specified)	CHRM1 antagonist 98
C(#CCN1CCCCC1)COCc1ccccc1	none
C[N+](C)(C)c1ccccc1	M1 ag 39
O=C(C1CCN(c2nc3ccc(Br)cc3s2)CC1)N1CCC2(CC1)OCCO2	CHRM1 antagonist 59
CCOc1cccc(CNCCc2c(C)[nH]c3ccc(OC(F)(F)F)cc23)c1O	CHO-K1 Ca antag 53, CHO-K1 Ca ag 37, CHRM1 antagonist 37
CC(=O)OC1C(=O)OCC23CCC4(C)OC4C2OC2CC(OC(=O)C=CC=CC(=O)OCCC1C)C3(C)C21CO1 (stereo unspecified)	none
N#CC(CCN1CCOCC1)(c1ccccc1)c1ccccc1	CHRM1 antagonist 41
Cc1cc(C)c(S(=O)(=O)N2Cc3ccccc3-n3nncc3C2)c(C)c1	none
O=C1CC(c2cccnc2)=NN1c1ccc(Cl)cc1Cl	none
c1cc2c(cc1-c1ccc3c(c1)OCO3)CNCc1cnnn1-2	none
CCC1(C)OC(c2ccccc2)=C/C(=C/C=C2C(=O)NC(=O)NC2=O)O1 (stereo unspecified)	M1 ag 23
O=C1NCN(c2ccccc2)C12CCN(C(c1ccccc1OC(F)(F)F)c1nnnn1C1CCCC1)CC2 (stereo unspecified)	none
COC(/C(C)=C/C=C/C(C)=C/c1coc(C)n1)C(C)C1CC(O)C2(C)OC2C=CC(C)C2CC(CC(=O)O2)CC2OC2C(=O)O1 (stereo unspecified)	none
CCOP(=S)(OCC)Oc1cc(C)oc(=O)c1	M1 PAM 29
CCOC(=O)/C(CCCN(CC)CC)=N\O	CHRM1 antagonist 78
CN(C)CC#CCn1c2ccccc2c2ccccc21	none
CN(C)CC#CCC(O)(c1ccccc1)C1CCCC1 (stereo unspecified)	CHO-K1 Ca antag 25, CHRM1 antagonist 99
C[C@@H]1COc2cccc(N3CCN(C)CC3)c2S(=O)(=O)N1	none (no result: M1 ag, M1 PAM, CHRM1 antagonist)
COc1ccc(-n2nnnc2C(CCc2ccccc2)N2CCC(n3c(=O)[nH]c4ccccc43)CC2)cc1 (stereo unspecified)	none
COc1cc(/C=C/[N+](=O)[O-])ccc1O	none
